Common to all, as to assay: NCI-60 one-dose screen, 48 h (100 = growth as untreated, 0 = no growth, -100 = all killed)
The test system of one assay is NCI-H23 lung. Conditions: 10 µM.
A further assay relates to NCI-H226 lung. To be noted: 10 µM.
The test system of a further assay is NCI-H322M lung. To be noted: 10 µM.
The next assay deals with HOP-62 NSCLC. Conditions: 10 µM.
The next assay relates to NCI-H460 lung. Conditions: 10 µM.
For another assay, the system named is HOP-92 NSCLC. Conditions: 10 µM.
For the next assay, the system named is NCI-H522 lung. To be noted: 10 µM unless noted.
The test system of a further assay is A549/ATCC NSCLC. To be noted: 10 µM.
The subject of the next assay is 786-0 renal. To be noted: 10 µM.
In another assay the test system is COLO 205 colon. To be noted: 10 µM.
The next assay has as its system DU-145 prostate. To be noted: 10 µM unless noted.
The next assay has as its system K-562 leukemia. To be noted: 10 µM.
In the next assay the test system is MALME-3M melanoma. To be noted: 10 µM.
The next assay concerns MDA-MB-231 breast. Conditions: 10 µM.
In another assay the test system is RXF 393 renal. Conditions: 10 µM unless noted.
In another assay the test system is SF-268 CNS. Conditions: 10 µM.
The subject of another assay is SF-295 CNS. Conditions: 10 µM.
The test system of the next assay is SF-539 CNS. Conditions: 10 µM.
For the next assay, the system named is M14 melanoma. Conditions: 10 µM.
The next assay concerns UACC-257 melanoma. Conditions: 10 µM.

Where “and” joins values, the source holds several entries; their conditions need not be identical. Equal values may be shown once. This is part of a sample that, as a whole, favours compounds with a hit. Of some 83,000 tested, about 20% had one in any assay.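 A percent growth of 40 corresponds to 60% growth inhibition; 0 means no net growth; -100 means all cells died. Active threshold: below 10.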 More than one record can exist for a structure, and the calls need not agree. Calls of active or inactive are those of the source.

Regarding `COC1OCC(O)C(O)C1O` (configuration not stated), the growth with NCI-H23 lung is 98.3% (inactive); with NCI-H226 lung, 108% (inactive); in the assay on NCI-H322M lung, 99.8% (inactive); with HOP-62 NSCLC, 102% (inactive); in the assay on NCI-H460 lung, 104% (inactive); in the assay with HOP-92 NSCLC, 103% (inactive). Moreover, the growth in the assay on NCI-H522 lung was 97.5% (inactive); with A549/ATCC NSCLC, 101% (inactive); in the assay on 786-0 renal, 101% (inactive); in the assay on COLO 205 colon it was 107% (inactive); in the assay with DU-145 prostate it was 105% (inactive); in the assay with K-562 leukemia, 104% (inactive). The growth with MALME-3M melanoma is 103% (inactive); with MDA-MB-231 breast it was 110% (inactive); with RXF 393 renal, 106% (inactive); with SF-268 CNS, 98.4% (inactive); with SF-295 CNS, 105% (inactive); with SF-539 CNS, 107% (inactive). The growth in the assay with M14 melanoma was 101% (inactive).

For the molecule `CC(C)(C)CC(C)(C)c1ccc(OCCO)cc1`, the growth was 106% (inactive) with NCI-H23 lung; 105% (inactive) in the assay with NCI-H226 lung; 115% (inactive) in the assay with NCI-H322M lung; 110% (inactive) in the assay with HOP-62 NSCLC; 117% (inactive) in the assay on NCI-H460 lung; 96.4% (inactive) in the assay on A549/ATCC NSCLC. Moreover, the growth in the assay with 786-0 renal is 109% (inactive); in the assay with COLO 205 colon, 110% (inactive); in the assay on DU-145 prostate, 111% (inactive); in the assay with K-562 leukemia, 93.4% (inactive); in the assay on MALME-3M melanoma, 158% (inactive); with MDA-MB-231 breast, 106% (inactive). For the same molecule, the growth in the assay with RXF 393 renal was 119% (inactive); in the assay on SF-268 CNS, 108% (inactive); with SF-295 CNS it was 109% (inactive); with SF-539 CNS, 96.8% (inactive); with UACC-257 melanoma it was 108% (inactive); in the assay with M14 melanoma, 112% (inactive).

On to `CS(=O)(=O)OC1CC(n2ccc(=O)[nH]c2=O)OC1COC(c1ccccc1)(c1ccccc1)c1ccccc1` (configuration not stated), for which the growth is 106% (inactive) in the assay on NCI-H23 lung; 104% (inactive) in the assay on NCI-H226 lung; 89.1% (inactive) in the assay on NCI-H322M lung; 106% (inactive) in the assay with HOP-62 NSCLC; 112% (inactive) in the assay on NCI-H460 lung; 86.1% (inactive) in the assay with NCI-H522 lung. Further, the growth is 101% (inactive) with A549/ATCC NSCLC; 99.8% (inactive) in the assay with DU-145 prostate; 98.5% (inactive) with K-562 leukemia; 91.9% (inactive) in the assay on MALME-3M melanoma; 106% (inactive) in the assay with MDA-MB-231 breast; 105% (inactive) in the assay with RXF 393 renal. Moreover, the growth with SF-268 CNS was 103% (inactive); in the assay on SF-295 CNS it was 110% (inactive); in the assay on SF-539 CNS, 105% (inactive); in the assay with UACC-257 melanoma, 102% (inactive); with M14 melanoma, 88.7% (inactive).

`Cc1cc(NS(=O)(=O)c2ccc(N=Nc3cc(N=Nc4ccc(S(=O)(=O)Nc5cc(C)nc(C)n5)cc4)c4c(NC(=O)C(Cl)Cl)cccc4c3OC(=O)C(Cl)Cl)cc2)nc(C)n1` (tested in a mixture with another compound): the growth in the assay with NCI-H23 lung is 107% (inactive); in the assay on NCI-H226 lung it was 94.6% (inactive) and 96.1% (inactive); in the assay on NCI-H322M lung it was 94.9% (inactive) and 87.3% (inactive); with HOP-62 NSCLC, 102% (inactive) and 103% (inactive); in the assay on NCI-H460 lung it was 109% (inactive) and 103% (inactive); in the assay on HOP-92 NSCLC it was 99% (inactive) and 120% (inactive). The growth in the assay on NCI-H522 lung is 86.1% (inactive) and 3.96% (active); in the assay with A549/ATCC NSCLC, 98.9% (inactive) and 95.2% (inactive); in the assay with 786-0 renal it was 111% (inactive) and 115% (inactive); in the assay with COLO 205 colon it was 109% (inactive) and 113% (inactive); with DU-145 prostate it was 118% (inactive) and 110% (inactive); with K-562 leukemia, 108% (inactive) and 117% (inactive). Besides, the growth with MALME-3M melanoma is 101% (inactive) and 94% (inactive); in the assay with MDA-MB-231 breast, 81.8% (inactive) and 68.1% (inactive); in the assay on RXF 393 renal it was 110% (inactive) and 93% (inactive); in the assay on SF-268 CNS, 108% (inactive) and 115% (inactive); in the assay with SF-295 CNS it was 86.2% (inactive); in the assay on SF-539 CNS it was 99.3% (inactive) and 108% (inactive). Further, the growth with UACC-257 melanoma was 101% (inactive) and 92.8% (inactive); with M14 melanoma, 113% (inactive) and 111% (inactive).

Turning to `O=C(O)COc1ccc(OCC(=O)O)cc1`, the growth in the assay with NCI-H23 lung is -0.769% (active); in the assay on NCI-H226 lung it was -60.2% (active); in the assay on NCI-H322M lung it was 39.3% (inactive); in the assay with HOP-62 NSCLC, -15% (active); with NCI-H460 lung, -17.8% (active); in the assay with HOP-92 NSCLC, -3.9% (active). The growth with NCI-H522 lung was -3.87% (active); in the assay on 786-0 renal, -9.28% (active); in the assay with COLO 205 colon it was 16% (inactive); in the assay with DU-145 prostate, 5.6% (active); in the assay on K-562 leukemia, 20% (inactive); in the assay with MALME-3M melanoma it was 21.3% (inactive). Moreover, the growth in the assay with MDA-MB-231 breast was 27.8% (inactive); with RXF 393 renal, 24.7% (inactive); with SF-268 CNS it was 14.2% (inactive); with SF-295 CNS, -9.53% (active); in the assay with SF-539 CNS, -0.842% (active); with M14 melanoma, 20.7% (inactive).

In the case of `CCCC1CCC(=C2C(=O)CCC2=O)O1` (configuration not stated), the growth is 102% (inactive) and 98.7% (inactive) with NCI-H23 lung; 102% (inactive) and 108% (inactive) in the assay with NCI-H226 lung; 90.9% (inactive) and 96.9% (inactive) with NCI-H322M lung; 90.6% (inactive) and 101% (inactive) in the assay with HOP-62 NSCLC; 101% (inactive) and 113% (inactive) in the assay with NCI-H460 lung; 103% (inactive) in the assay on HOP-92 NSCLC. Also, the growth in the assay on NCI-H522 lung is 121% (inactive) and 83.9% (inactive); in the assay on A549/ATCC NSCLC, 110% (inactive) and 97.5% (inactive); in the assay with 786-0 renal it was 105% (inactive) and 92.9% (inactive); in the assay with COLO 205 colon, 100% (inactive) and 99.2% (inactive); with DU-145 prostate, 102% (inactive) and 92.3% (inactive); in the assay on K-562 leukemia, 145% (inactive) and 121% (inactive). Also, the growth in the assay with MALME-3M melanoma is 103% (inactive) and 101% (inactive); in the assay with MDA-MB-231 breast, 102% (inactive) and 101% (inactive); in the assay with RXF 393 renal, 103% (inactive) and 97.7% (inactive); in the assay on SF-268 CNS, 100% (inactive) and 107% (inactive); in the assay on SF-295 CNS, 97.3% (inactive) and 89.8% (inactive); in the assay with SF-539 CNS, 92.7% (inactive) and 96.7% (inactive). The growth with UACC-257 melanoma was 106% (inactive) and 95.3% (inactive); in the assay on M14 melanoma, 100% (inactive) and 74.4% (inactive).

The values are drawn from PubChem BioAssay (NCI).
